The values below come from PubChem BioAssay (NCI).

The panel holds about 83,000 compounds, 20% with a hit somewhere; the sample as a whole holds those more often.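 Plates (96-well) were seeded with cells, treated with compound at one concentration, and incubated for 48 hours before percent growth was determined.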 A number with no mark means an inactive call. Calls of active or inactive are those of the source. The calls were made as follows: active = growth percent below 10; inactive = the rest.

For this test, the system named is HL-60(TB) leukemia. Description: NCI-60 one-dose screen, 48 h (100 = growth as untreated, 0 = no growth, -100 = all killed). The note with it: 10 µM unless noted.
For `O=C(Nc1ccc(Cl)cc1Cl)Nc1ccc(-c2cccnc2)cc1N1CCC(CO)CC1`, the growth is 6.31% (active).
The result for `COC(=O)[C@]1(C)CCC[C@]2(C)[C@H]3C[C@H]4C(C(C)C)=C[C@]3(CC[C@H]21)[C@@H]1C(=O)CC[C@H](OCCC#N)[C@@H]14` reads 113%; that for `CCc1nn2c(-c3cc(OC)c(OC)c(OC)c3)c(-c3cc(OC)c(OC)c(OC)c3)nc2s1`, 59.3%.
To `C[C@@H]1C(=O)[C@@H]2C[C@@H](O)[C@@H](O)C[C@]2(C)[C@H]2CC[C@@]3(C)C(=C12)CC[C@@H]3[C@@](C)(O)[C@H](O)CCC(C)(C)O` belongs 85.7%.
The result for `Cn1cc(-c2ccc3c(c2)ncn3-c2ccc(CC(=O)Nc3cc(C(C)(C)C)on3)cc2)cn1` reads 67.4%; that for `CNC(=O)c1cc(-n2ccc3cc(NC(=O)c4ccc(N5CCOCC5)c(C(F)(F)F)c4)ccc32)ccn1`, 66.3%; that for `O=C1C(c2c(O)[nH]c3ncccc23)=Nc2ccccc21`, 173%.
Turning to `CN(C)c1ccc2c(c1)/C(=N/O)c1ccccc1-2`, the growth was 87.3%.
For `C=C(C)[C@@H]1CC[C@]2(COC(C)=O)CC[C@]3(C)[C@H](CC[C@@H]4[C@@]5(C)CCCN(C(C)=O)C(C)(C)[C@@H]5CC[C@]43C)[C@@H]12`, the growth was -29.2% (active).
`CCNCCCCNCCCCNCCCCNCCCCNCC`: the growth was 127%.
Turning to `C=C1C(=O)O[C@H]2[C@H]1CC/C(COC(=O)CCCCCC(=O)OC/C1=C/CC[C@@]3(C)O[C@H]3[C@H]3OC(=O)C(=C)[C@@H]3CC1)=C\CC[C@@]1(C)O[C@@H]21`, the growth was -30% (active).
To `CC(C)(C)OC(=O)N1CCN(c2ccc(N)cc2)C(=O)C1` belongs 102%.
